Data on 12 molecules can be found in PubChem BioAssay (NCATS).

Values without a mark were called inactive. Activity calls are given as the source filed them. Calls come from the whole dose curve; as a rule, active = well fitted curve in the direction sought with a large enough effect in the signal ratio, with a control signal flat (not every such curve was filed as active); inconclusive = small, poorly fitted or top-dose-only effect, or effect the other way, or a change in a side signal; inactive = no such curve, though single readings can be large or run the other way; the % refers to the signal ratio.
% is set by controls: 0 for no effect and ±100 for the full control effect.

Estrogen receptor (Homo sapiens), sequence (P03372 whole entry, looked up): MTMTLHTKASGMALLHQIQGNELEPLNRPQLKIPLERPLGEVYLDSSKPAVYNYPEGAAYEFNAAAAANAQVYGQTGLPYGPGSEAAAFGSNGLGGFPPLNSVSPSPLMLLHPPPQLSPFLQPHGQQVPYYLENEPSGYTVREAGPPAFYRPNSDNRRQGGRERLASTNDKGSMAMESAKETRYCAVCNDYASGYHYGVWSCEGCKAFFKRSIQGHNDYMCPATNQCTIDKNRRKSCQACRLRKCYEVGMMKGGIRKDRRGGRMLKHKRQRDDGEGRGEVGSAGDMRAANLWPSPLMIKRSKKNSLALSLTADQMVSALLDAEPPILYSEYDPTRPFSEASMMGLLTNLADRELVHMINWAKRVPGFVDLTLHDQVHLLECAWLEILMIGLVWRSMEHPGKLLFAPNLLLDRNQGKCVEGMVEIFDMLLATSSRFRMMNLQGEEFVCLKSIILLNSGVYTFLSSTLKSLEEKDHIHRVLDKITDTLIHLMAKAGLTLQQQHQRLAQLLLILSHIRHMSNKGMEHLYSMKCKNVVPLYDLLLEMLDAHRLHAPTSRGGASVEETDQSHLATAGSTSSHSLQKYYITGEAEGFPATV

This assay addresses Estrogen receptor (Homo sapiens) (UniProt P03372). Description: qHTS assay for small molecule antagonists of estrogen receptor alpha signaling (AID 588513). As to conditions: ER-alpha-UAS-bla HEK293, beta-lactamase ratio, antagonist mode; series mostly up to 76.9 µM; activity, negative = inhibition: at the top concentration. The source says: NIH Chemical Genomics Center [NCGC]
U.S. Environmental Protection Agency [EPA]
National Institutes of Environmental Health Sciences [NIEHS]
National Toxicology Program [NTP]
Estrogen receptor alpha (ER-alpha) is an important member of nuclear hormone receptors. ER-alpha plays important role in breast cancer as well as in other women's health issues. The majority of breast cancers is estrogen receptor (ER) positive and depends on estrogen for growth. There is also growing concern for some of environmental chemicals which may contribute the increasing the incidence of breast cancer. Therefore, it is important to understand the effect of environmental chemicals in ER-alpha signaling pathway.
NCGC Assay Protocol Summary
Using a beta-lactamase reporter-gene under control of the ER response element, a cell-based assay [ER-alpha-UAS-bla GripTiteTM cell-Based Assay from Invitrogen] was used to measure ER-alpha signaling pathway in antagonist mode. ER-alpha-UAS-bla-GripTite HEK 293 cells were used with assay medium containing 2% charcoal/dextran treated FBS, 0.1 mM NEAA and 1 mM sodium pyruvate. Cells were cultured in this assay medium overnight in the flasks before the assay. The assay was performed in clear bottom black Greiner 1536-well plates. 17-beta-estradiol was used as a positive control in the screen. Library compounds were measured for their ability to inhibit the reporter gene activity. Compounds were screened in a titration series in 1536-well format. […] Data was normalized relative to 17-beta-estradiol control (0.5nM, 100%), and DMSO only wells (basal, 0%). Concentration-response titration points for each compound were fitted to the Hill equation yielding concentrations of half-maximal inhibition (IC50) and maximal response (efficacy) values.
qHTS protocol for ER-alpha beta-lactamase assay in antagonist mode
[Step] [Parameter] [Value] [Description]
1. Reagent; 5 uL; 5000 cells/well
2. Incubation; 37 C for 4 hrs
- Dose response, Start 38uM, 1:2 dilutions with duplicates
- Two columns with 38 and 19uM (final) concentration.
5. Agonist (Stimulator); 1uL; 17-beta-estradiol at 0.5nM (final) concentration
6. Incubation; 37 C for 18 hrs
7. Detection reagent; 1 uL of CCF4-dye
8. Incubation; RT for 2 hrs
9. Detection; Fluorescence; Envision plate reader or Acumen plate reader
As to `O=C(NC(=O)c1c(F)cccc1F)Nc1cc(Cl)c(OC(F)(F)C(F)C(F)(F)F)cc1Cl` (configuration not stated), the “activity, negative = inhibition” value was -7.78%.

In the case of `Oc1ccc(Cl)cc1Cc1cc(Cl)ccc1O`, the Potency was 44.7 µM [inconclusive] (active).

Consider `O=c1n(Cl)c(=O)n(Cl)c(=O)n1Cl`, for which the “activity, negative = inhibition” value is -14.9%.

As for `NC(N)=NC(=O)c1nc(Cl)c(N)nc1N`, the “activity, negative = inhibition” value was 32.5%.

Consider `CNC(=O)Oc1cccc2ccccc12`, for which the Potency entry is “inactive”.

As to `Oc1c(Br)cc(Br)cc1Br`, the Potency entry was “inactive”.

Turning to `C[C@H]1C(=O)O[C@@H]2CCN3CC=C(COC(=O)[C@](C)(O)[C@]1(C)O)[C@H]23`, the “activity, negative = inhibition” value was -16.2%.

Turning to `CCCCCCCCC(=O)NCc1ccc(O)c(OC)c1`, the “activity, negative = inhibition” value is 13.7%.

In the case of `CCCCCCCCCCCC[N+](C)(C)CCOc1ccccc1`, the Potency was 12.6 µM [inconclusive] (active).

On to `COCC(=O)N(c1c(C)cccc1C)C(C)C(=O)OC` (configuration not stated), for which the “activity, negative = inhibition” value is -26.5%.

Take `COP(=O)(OC)OC=C(Cl)Cl`: the Potency result was “inactive”.

For the molecule `CN(C)C(=S)SSC(=S)N(C)C`, the Potency result is “inactive”.
